In the library only some 11% were active in any assay of this set; here they are far more common.
HPGD block – blocks human HPGD enzyme activity; P15428; purified HPGD, NADH fluorescence kinetic, PGE2 substrate; Potency, µM, for the others: at the top dose activity change, negative = inhibition, actives largely listed as inhibitors; 4.3% of 150,000 active; note: potency is the fitted concentration of half-maximal effect
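NADH formation kinetics: reaction with 30 uM PGE2 and 1 mM NAD+ (final), 20 nM enzyme, Tris-HCl pH 8 with Tween 20, after 15 min compound preincubation at room temperature. Fluorescence change, last versus first of five reads.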
ALDH1A1 block – blocks purified human ALDH1A1 activity; Purified ALDH1A1, NADH fluorescence, propionaldehyde substrate; Potency, µM (doses to about 75.3 µM), inactives show at the top dose activity, negative = inhibition, actives largely listed as inhibitors; 7.3% of 220,000 active; AID 1030;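 note: potency is the fitted concentration of half-maximal effect; plate controls were no enzyme wells and a reference inhibitor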
NPSR antagonist – antagonists of human neuropeptide S receptor cAMP signaling; Q6W5P4; CHO-NPSR cells, cAMP TR-FRET, antagonist mode; Potency, µM (series often up to 38.3 µM), inactives show at the highest dose activity change, negative = inhibition, most hits filed as inhibitors; 1% of 220,000 active; AID 1461; active = well fitted curve in the direction sought with a large enough effect; inconclusive = small, poorly fitted or top-dose-only effect, or another doubt; inactive = no such curve, though single readings can be large; an effect the other way counts as inactive or inconclusive; note: potency is the fitted concentration of half-maximal effect; nearly all actives have a fitted effect of over 50% in size
Target sequence (Q6W5P4 whole entry, looked up): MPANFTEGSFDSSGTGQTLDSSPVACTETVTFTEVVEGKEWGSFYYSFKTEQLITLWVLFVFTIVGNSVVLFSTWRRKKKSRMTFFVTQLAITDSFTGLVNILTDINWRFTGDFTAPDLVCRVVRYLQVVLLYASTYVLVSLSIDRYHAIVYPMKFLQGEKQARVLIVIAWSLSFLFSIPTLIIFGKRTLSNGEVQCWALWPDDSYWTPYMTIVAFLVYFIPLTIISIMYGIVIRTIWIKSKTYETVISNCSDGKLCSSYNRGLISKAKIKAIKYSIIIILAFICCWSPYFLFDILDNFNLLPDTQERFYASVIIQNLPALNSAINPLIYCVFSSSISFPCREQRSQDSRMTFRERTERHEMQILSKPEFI
IMPase cell inh – IMPase inhibition in cells. P97697. 120,000 tested, under 10 active. CHO-M1 cells, IP1 accumulation, HTRF TR-FRET ratio. inhibition (IP1 accumulation), % at 46.1 µM; active = well fitted curve in the direction sought with a large enough effect in the signal ratio, not every such curve was filed as active; inconclusive = small, poorly fitted or top-dose-only effect, or a change in a side signal; inactive = no such curve, though single readings can be large or run the other way; the % refers to the signal ratio;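 note: cells stimulated with carbachol in lithium chloride buffer; plate controls were DMSO basal wells for no effect and reference inhibitor wells for full effect; higher means more IMPase inhibition seen as more IP1 and lower FRET ratio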
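The IP-One HTRF competitive assay in carbachol-stimulated CHO-M1 cells quantifies cellular IP1. Compounds spanned up to 46 uM final, and activity is expressed as AC50 from concentration-response fits of the ratio and donor data.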
PNC assembly inh – inhibitors of perinucleolar compartment assembly; PC3M PTB-GFP, PNC prevalence imaging, 16 h; hits give low values; activity change (PNC), negative = inhibition, % at 10 µM; 3.1% of 140,000 active;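 active = readout at or below -70, meaning at least 70% loss of cells showing the perinucleolar compartment, a nuclear body marking cancer cells; inconclusive = readout between -30 and a set limit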;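 note: plate controls were DMSO wells for no effect and camptothecin positive control wells for full effect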
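Compounds are pinned in duplicate onto adhered PC3M cells stably expressing GFP-tagged PTB and incubated 16 h at 37 C. Cells are then fixed, nuclei stained with Hoechst, and PNC-positive cells counted.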
IMPase Li cell – IMPase inhibition in cells with lithium potentiation | CHO-M1 cells, IP1 TR-FRET (IP-One), carbachol + lithium | Potency, µM (top dose mostly 59.4 µM), for inactives: at the top dose activity, negative = IMPase inhibition, usual class: inhibitors | 0.35% of 210,000 active; active = well fitted curve in the direction sought with a large enough effect; inconclusive = small, poorly fitted or top-dose-only effect, or another doubt; inactive = no such curve, though single readings can be large; an effect the other way counts as inactive or inconclusive;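 note: IP1 builds up when IMPase is blocked and the TR-FRET signal falls; potency is the fitted concentration of half-maximal effect; plate controls were basal vehicle for no effect and high inhibitor control for full effect; nearly all actives have a fitted effect of over 50% in size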
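Readout is a homogeneous TR-FRET IP1 immunoassay (Ex 320, Em 665 and 620), where raised cytosolic IP1 lowers signal. Cells were CHO-M1 treated 30 min at 37C with test compounds plus a little lithium; AC50 values came from Hill-equation fitting.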
Starred values were filed as active, the others as inactive; ? = inconclusive; . = no result given; ! = not confirmed by another sample; [ ] = remark or other dose. Unless noted, calls come from the whole dose curve; as a rule, active = well fitted inhibition curve with a large enough effect (not every such curve was filed as active); inconclusive = small, poorly fitted or top-dose-only effect, or another doubt; inactive = no such curve, though single readings can be large or run the other way. Unless noted, % is set by controls: 0 for no effect and ±100 for the full control effect.

SMILES | HPGD block | ALDH1A1 block | NPSR antagonist | IMPase cell inh | PNC assembly inh | IMPase Li cell
COC(=O)[C@@H]1C[C@@]2(O)[C@H](O)[C@H](O)[C@H](O)C[C@H]2N1CC(c1ccccc1)c1ccccc1 | -5% | ? | 10% | . | . | -6%
CCOc1ccc(-n2cnnn2)cc1S(=O)(=O)Nc1c(C)cccc1C | 14µM* | 6% | -26%[46.1 µM] | -9 | ? | 21%[38.3 µM]
CCc1cc2c(NC(C(=O)O)C(C)C)ncnc2s1 (configuration not stated) | -6% | 16µM* | -11%[46.1 µM] | -6 | 10 | 0%[38.3 µM]
O=C(NCc1ccc(F)cc1)C1CCN(C(=O)NCc2ccccc2)CC1 | -7% | 20% | -13%[46.1 µM] | -3 | -6 | 14%[38.3 µM]
O=C(O)c1ccc(CNC(=O)c2ccccc2NC(=O)c2cccc([N+](=O)[O-])c2)cc1 | . | 19% | 19% | . | . | 7%
Cc1ccc(CNC(=O)[C@H](C)[C@H]2C[C@]2(C)[C@H](NC(=O)OCc2ccccc2)c2ccccc2)o1 | 25µM*! | 14µM*! | -28% | . | -13 | 4%
Cc1c(Nc2cc(Cl)c3nonc3c2[N+](=O)[O-])c(=O)n(-c2ccccc2)n1C | . | -1% | 6.3µM* | . | . | 25%
O=C(Oc1cccc2cccnc12)c1ccccc1 | -11% | 8% | . | . | . | -2%
CC(=O)Nc1ccc(/C=N/Nc2nc3ccccc3[nH]2)cc1 | ? | -3% | -16% | 10 | -18 | 15%
O=[N+]([O-])c1cccc(-c2nc(N3CCOCC3)c3ccccc3n2)c1 | . | 7.9µM* | -45% | . | . | 6%
O=C(Nc1c2c(nn1-c1ccc(F)cc1)CS(=O)(=O)C2)C12CC3CC(CC(C3)C1)C2 | -13% | 4µM* | -11%[46.1 µM] | -5 | 7 | 7%[38.3 µM]
CN(C)c1ccc(C2(O)C(=O)c3ccccc3C2=O)cc1 | -7% | -5% | 9% | . | -22 | 3%
Cn1c(=O)n(CC(=O)N2CCN(c3nnc(-c4ccccc4)c4ccccc34)CC2)c2ccccc21 | -3% | -6% | -17%[46.1 µM] | 0 | -8 | -3%[38.3 µM]
COc1ccc(Oc2nccc(-c3ccc(F)cc3)c2C#N)cc1 | -29% | 1% | ? | ? | -15 | 28µM*
COc1cccc(-c2nnc(SCC(=O)N3CCc4ccccc43)o2)c1 | . | . | . | -5 | . | .
O=C(CCCN1C(=O)/C(=C/c2cccs2)SC1=S)Nc1cccc(C(=O)O)c1 | . | -8% | 3% | . | . | 4%
CC(=O)c1c(C)[nH]c(=S)c(C#N)c1-c1ccc(Cl)cc1 | . | . | 14%[7.67 µM] | . | . | .
COc1ccc(NC(=O)c2cn(CCC#N)nc2-c2cccs2)cc1 | 5% | 10% | 13% | -3 | 8 | -3%
COc1ccccc1/C=C\C=N\n1c(-c2ccc(Cl)cc2Cl)n[nH]c1=S | 4µM* | -4% | -7% | . | 20 | 6%
Cc1ccc(S(=O)(=O)Nc2ccc(NC(=O)/C=C/C(=O)O)cc2)cc1 | . | 35µM* | 17% | . | . | 5%
Cc1c(C(=O)OCC2CCCO2)[nH]c2c1C(=O)CC(c1ccco1)C2 (configuration not stated) | ? | 7.1µM* | 3%[46.1 µM] | 0 | 39 | 16%[38.3 µM]
CCc1cc2c(NCC3CCCO3)ncnc2s1 (configuration not stated) | 14µM* | ? | -10%[46.1 µM] | 12 | 11 | 10%[38.3 µM]
CCN(CC(=O)NCc1cccs1)S(=O)(=O)c1ccc([N+](=O)[O-])cc1 | . | -3% | -3% | . | . | 3%
CCN(CC)CCCC(C)Nc1c2ccc(Cl)cc2nc2ccc(OC)cc12 (configuration not stated) | ? | ? | 10µM* | . | . | 38%
O=C(N/N=C1\CCc2ccccc21)c1ccc(O)cc1 | . | ? | 1% | . | . | -8%
SMILES | HPGD block | ALDH1A1 block | NPSR antagonist | IMPase cell inh | PNC assembly inh | IMPase Li cell
COc1ccc(C(=O)NCCCn2ccnc2)cc1 | -8% | 7.9µM* | 20%[46.1 µM] | 10 | -27 | 15%[38.3 µM]
COCCOCC(O)CN1CCN(c2ccccc2)CC1 (configuration not stated) | -8% | ? | -6%[46.1 µM] | -14 | ? | 15%[38.3 µM]
COc1ccc(OCC(=O)N2CCc3c([nH]c4ccccc34)C2c2ccccn2)cc1 (configuration not stated) | . | 0.45µM* | 36% | . | . | 18%
O=C(Cn1cc(C(F)(F)F)cc(Cl)c1=O)Nc1cc(Cl)cc(Cl)c1 | . | -4% | -17% | . | . | 0%
O=C(CSc1ncn(-c2ccccc2)n1)Nc1ccc2c(c1)OCO2 | . | -14% | -4%[46.1 µM] | 8 | 1 | .
CC1(C)CC(=O)C(/C=N/c2ccccn2)=C(O)C1 | -18% | 14µM* | -4%[46.1 µM] | -2 | -17 | .
C/C(N)=C(/C#N)C(=O)CSc1nnc(Nc2ccccc2)s1 | . | 1% | 5% | . | . | -6%
O=c1cc(CSc2nc3ccccc3[nH]2)c2ccccc2[nH]1 | 7.9µM* | -5% | -13%[46.1 µM] | 0 | ? | 33%[38.3 µM]
